# Measurements as given in PubChem BioAssay AID588397 (National Center for Advancing Translational Sciences (NCATS), 2011).
# Several values for one entry are separate records, joined by “and”; a condition that tells them apart may be missing. Equal values may be shown once. In all, about 1,300 compounds went through this assay and about 1,000 (77%) were called active. About 7% were inconclusive and are not listed. Calls come from the whole dose curve; as a rule, active = well fitted inhibition curve with a large enough effect; inconclusive = small, poorly fitted or top-dose-only effect; inactive = no such curve, though single readings can be large or run the other way. The set was probably picked from earlier hits. This is one part of the list.
# Assay: qHTS of small molecules that selectively kill Giardia lamblia: Hit Validation.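 Note: viability measured as ATP content by luminescence so killing lowers signal; trophozoites exposed to compounds for 48 h anaerobically at 37 °C; nearly all actives have a fitted effect of over 65% in size.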
# Settings: Giardia lamblia trophozoite viability, dose-response; series mostly up to 38.3 µM
# In short: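 Anaerobic 48 hrs incubation at 37 deg C of 100 trophozoites/well with test compounds; ATPLite 1-Step luminescence, 15-30 min RT, reports cellular ATP as viability.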
# Potency is the fitted concentration of half-maximal effect.
row,SMILES,Potency
1,O=C(NN1C(=O)c2ccccc2NC1c1ccc([N+](=O)[O-])o1)c1ccccc1 (centres undefined),1030 nM (active)
2,COc1ccc(C(=O)NC2CCN(S(=O)(=O)c3ccc(F)cc3)CC2)cc1,inactive
3,COc1cc2nc(N3CCCCC3)nc(NC3CCN(Cc4ccccc4)CC3)c2cc1OC,2050 nM (active)
4,O=C(Nc1nnc(SCC(=O)N2CCOCC2)s1)c1ccccc1Cl,5790 nM (active)
5,COc1ccc(-c2nn(-c3ccccc3)cc2C(=O)N/N=C/c2ccc([N+](=O)[O-])o2)cc1,516 nM (active)
6,CCN1C[C@@H]2[C@@H]3C(=O)N(Cc4ccccc4)C(=O)[C@@H]3[C@](C)(C1=O)N2C(=O)c1ccccc1,inactive
7,O=C1OC(CN(Cc2ccccc2)Cc2ccccc2)CN1N=Cc1ccc([N+](=O)[O-])o1 (centres undefined),650 nM (active)
8,COc1cc(/C=C/c2ccc3cccc(OC)c3n2)c(O)c([N+](=O)[O-])c1,1630 nM (active)
9,CC(=O)Oc1ccc2c(=O)c(Oc3ccccc3[N+](=O)[O-])coc2c1,3260 nM (active)
10,CCc1ccc(-c2nc3c(=O)n(C)c(=O)nc-3n(CC)n2)cc1,183 nM (active)
11,O=C(NCCc1ccccc1)c1ccc(CS(=O)(=O)c2ccc(Cl)cc2)o1,inactive
12,COc1ccc(OC)c(NC(=O)N2CCc3ccccc3C2)c1,inactive
13,O=C(Nc1ncc([N+](=O)[O-])s1)c1ccc2c(c1)OCO2,259 nM (active)
14,COc1ccc(NS(=O)(=O)c2ccc3oc4ccccc4c3c2)cn1,inactive
15,CC1CCN(S(=O)(=O)c2cn(C)c(=O)n(C)c2=O)CC1,inactive
16,O=[N+]([O-])c1ccc(CN2CCN(c3ccccc3Cl)CC2)o1,650 nM (active)
17,Cc1ccc(N=c2c([N+](=O)[O-])nn(-c3ccccc3)n2O)c(C)c1,1030 nM (active)
18,CN1C2=CC=CC=CC2=[N+](C)C12C([N+](=O)[O-])=CC(=[N+]([O-])[O-])C=C2[N+](=O)[O-] (centres undefined),206 nM (active)
19,CCN(C(=O)C1CCN(S(=O)(=O)c2ccc3c(c2)oc(=O)n3C)CC1)c1cccc(C)c1,inactive
20,O=C(CSc1ccsc1[N+](=O)[O-])NC1CCCC1,1030 nM (active)
21,COc1cccc(CSc2nc3ccncc3[nH]2)c1,1630 nM (active)
22,O=[N+]([O-])c1cccc2nc3ccccc3c(NCCCn3ccnc3[N+](=O)[O-])c12,1630 nM (active)
23,Cc1cc(N)ccc1N=Nc1c(C)n(C)n(-c2ccccc2)c1=O,729 nM (active)
24,O=C(COc1ccc(Cl)cc1)Nc1ncc([N+](=O)[O-])s1,410 nM (active)

row,SMILES,Potency
1,O=C(NCc1nnnn1-c1ccc(F)cc1)c1ccc([N+](=O)[O-])o1,1450 nM (active)
2,COc1cc2nc(N3CCN(c4cc(C)ccc4C)CC3)nc(N)c2cc1OC,4100 nM (active)
3,O=[N+]([O-])c1nn(-c2ccc3c(c2)OCCO3)n(O)c1=Nc1ccc(Cl)cc1,1300 nM (active)
4,COc1cc2c3c(c1OC)C1(C=CC(=NNC(N)=O)C=C1)CC3N(C(C)=O)CC2 (centres undefined),inactive
5,CCc1nc2cc([N+](=O)[O-])c([N+](=O)[O-])cc2[nH]1,6500 nM (active)
6,CCOC(=O)N1C(C)CN(/[N+]([O-])=N/Oc2ccc([N+](=O)[O-])cc2[N+](=O)[O-])CC1C (centres undefined),5790 nM (active)
7,COc1ccc2c3n([n+]([O-])c2c1)CCN=C3c1ccc(C)cc1,365 nM (active)
8,COc1ccc(-n2nc([N+](=O)[O-])c(=NC3CCN(Cc4ccccc4)CC3)n2O)cc1,729 nM (active)
9,O=C(N/N=C/c1ccc([N+](=O)[O-])o1)c1cn(-c2ccccc2)nc1-c1ccc(Cl)cc1,1030 nM (active)
10,Cc1cc(O)ccc1N1C(=O)c2cccc3cc([N+](=O)[O-])cc(c23)C1=O,2900 nM (active)
11,O=C1NC(=S)S/C1=C\C=C\c1ccc([N+](=O)[O-])o1,326 nM (active)
12,N#Cc1ccccc1S(=O)(=O)N1CCN(C(=O)c2cn(-c3ccccc3)nc2-c2cccnc2)CC1,6500 nM (active)
13,CC(=O)Nc1ccc(S(=O)(=O)N(CCc2ccccc2)CC(=O)N/N=C/c2ccc(C(=O)O)cc2)cc1,inactive
14,Cc1ccc(-c2nc3ncccc3o2)cc1NC(=O)c1ccc([N+](=O)[O-])o1,918 nM (active)
15,CCOC(=O)Cc1csc(NC(=S)NC(=O)c2ccc(C)cc2)n1,7290 nM (active)
16,CCn1nc(-c2ccc(C)cc2)nc2c(=O)n(C)c(=O)nc1-2,206 nM (active)
17,O=[N+]([O-])c1nn(-c2ccc3c(c2)OCCO3)n(O)c1=NC1CCCCCC1,2050 nM (active)
18,CN(Cc1ccccc1)C(=O)c1ccc([N+](=O)[O-])o1,3650 nM (active)
19,O=C(NCC1CCCO1)c1ccc([N+](=O)[O-])o1 (centres undefined),1160 nM (active)
20,O=[N+]([O-])c1ccc2nc(CO)[nH]c2c1,2310 nM (active)
21,O=C(O)c1cc2ccccc2c(N=Nc2cccnc2)c1O,2050 nM (active)
22,O=C(Nc1ccccn1)c1ccc([N+](=O)[O-])o1,1630 nM (active)
23,COc1ccc(OC)c(CCNC(=O)CSc2ccsc2[N+](=O)[O-])c1,729 nM (active)
24,Clc1ccccc1CSc1nc2ccncc2[nH]1,3650 nM (active)

row,SMILES,Potency
1,Cc1ccccc1/C=N/Nc1ccnc2cc(Cl)ccc12,326 nM (active)
2,O=C(COC(=O)c1ccccc1)Nc1ncc([N+](=O)[O-])s1,3650 nM (active)
3,CN(C)C(=O)CCc1ccc2c3c([nH]c2c1)[C@]1(CCC2CCCC2)[C@@H](C(=O)N2CCOCC2)C[C@H](CC(=O)NCCN2CCOCC2)C(=O)N1CC3,inactive
4,CN(Cc1cccc(Cl)c1)C(=O)C1CCC(=O)N(C2CC2)C1 (centres undefined),inactive
5,O=C(Nc1ncccn1)c1ccc([N+](=O)[O-])o1,1300 nM (active)
6,Cc1ncc([N+](=O)[O-])n1CCN1C(=O)c2ccccc2C1=O,650 nM (active)
7,CC(NC(=O)C12CC3CC(CC(C3)C1)C2)C(=O)NN=Cc1ccc([N+](=O)[O-])o1 (centres undefined),1830 nM (active)
8,Nc1nonc1OCCN1CCN(c2ccc([N+](=O)[O-])c3cccnc23)CC1,1830 nM (active)
9,O=[N+]([O-])c1ccc(-c2ccn[nH]2)o1,51.6 nM (active)
10,O=C(N/N=C/c1ccc([N+](=O)[O-])s1)c1ccccc1Br,1630 nM (active)
11,O=C(Nc1cc([N+](=O)[O-])c2[nH]c(=O)c3ccccc3c2c1)C(F)(F)F,1030 nM (active)
12,O=C(COc1cccnc1[N+](=O)[O-])Nc1cc(Cl)ccc1Cl,4600 nM (active)
13,O=C(c1ccco1)N1CCN(c2c([N+](=O)[O-])nn(-c3ccc(Cl)cc3)[n+]2[O-])CC1,918 nM (active)
14,Cc1cc(C)c2nc(NC(=O)c3ccc([N+](=O)[O-])o3)sc2c1,1160 nM (active)
15,CCOC(=O)c1nnn(-c2ccc([N+](=O)[O-])cc2[N+](=O)[O-])c1C,8180 nM (active)
16,CCn1cnc2c([N+](=O)[O-])c(NS(=O)(=O)c3ccc(C)cc3)ccc21,206 nM (active)
17,CCOC(=O)N/N=C\c1ccc([N+](=O)[O-])s1,4100 nM (active)
18,C=CCOC(=O)C1=C(C)NC(=O)NC1c1ccc(O)cc1 (centres undefined),inactive
19,O=C(c1ccco1)N1CCN(c2c([N+](=O)[O-])nn(-c3cccc(Cl)c3)[n+]2[O-])CC1,2590 nM (active)
20,Clc1ccc(CSc2nc3ccncc3[nH]2)cc1,579 nM (active)
21,COc1cc(/C=C2\COC/C(=C\c3cc(OC)c(OC)c(OC)c3)C2=O)cc(OC)c1OC,11600 nM (active)
22,C/C(=N/NC(=O)C(O)(c1ccccc1)c1ccccc1)c1ccc([N+](=O)[O-])o1,365 nM (active)
23,C=CCNc1ncnc2sc(SC)nc12,inactive
24,CC(=O)c1ccc(NC(=O)COC(=O)c2ccccc2N=Nc2ccc(N(C)C)cc2)cc1,3260 nM (active)

row,SMILES,Potency
1,CN(C)c1ccc(/C=C(/NC(=O)c2ccccc2)C(=O)N/N=C/c2ccc([N+](=O)[O-])c(O)c2)cc1,2590 nM (active)
2,c1ccc2cc3c(NCCN4CCOCC4)ccnc3cc2c1,1830 nM (active)
3,O=C(Nc1ccc(N2CCCCC2)cc1)c1ccc([N+](=O)[O-])o1,3260 nM (active)
4,O=C(Nc1nnc(SCC(=O)N2CCOCC2)s1)c1ccccc1,5160 nM (active)
5,COc1ccc(C(=O)c2c3ccccc3[n+]([O-])n2CCCN)cc1,1.03 µM (active) and 3.26 µM (active)
6,O=[N+]([O-])c1ccc(Oc2cccc(Br)c2)c2ccncc12,2050 nM (active)
7,O=[N+]([O-])c1nn(-c2ccc(Cl)cc2)n(O)c1=NCc1ccncc1,3650 nM (active)
8,Cc1ccnc(NC(=O)c2ccc([N+](=O)[O-])s2)c1,3650 nM (active)
9,CS(=O)(=O)N1CCN(c2ccc([N+](=O)[O-])c3cccnc23)CC1,1030 nM (active)
10,CC(NCCN(C)C)C1CCC2C3CCc4cc(O)ccc4C3CCC12C (centres undefined),1160 nM (active)
11,CCN1C[C@@H]2[C@@H]3C(=O)N(C)C(=O)[C@@H]3[C@](C)(C1=O)N2C(=O)c1ccc(Cl)c(Cl)c1,inactive
12,CC(Oc1ccccc1)C(=O)Nc1nnc(S(=O)(=O)N2CCCCCC2)s1 (centres undefined),5160 nM (active)
13,CCOc1ccc(-n2c(C)c(C(C)=O)c3cc(O)ccc32)cc1,inactive
14,O=C(NC1CCCCC1)c1ccc([N+](=O)[O-])o1,1630 nM (active)
15,O=c1c2ccccc2nc(/C=C/c2ccc([N+](=O)[O-])o2)n1CCCO,579 nM (active)
16,Cc1nc2c(o1)C(=O)c1ccccc1C2=Nc1ccccc1,6500 nM (active)
17,O=C(O)C1CCCN1S(=O)(=O)c1ccc(Br)cc1 (centres undefined),inactive
18,COc1cc(/C=C/c2onc(C)c2[N+](=O)[O-])cc(OC)c1OC,2050 nM (active)
19,CN1N/C(=C\c2ccccc2)N=C2C(=O)N(C)C(=O)N=C21,259 nM (active)
20,Cc1ccc(CNC(=O)c2cc(-c3ccccc3C)n(CC3CC(c4cccc([N+](=O)[O-])c4)=NO3)n2)cc1 (centres undefined),2900 nM (active)
21,Cc1ccc(CNC(=O)c2cc(S(=O)(=O)N3CCOCC3)cn2C)cc1,inactive
22,CC(C)(C)c1cc(C(=O)N/N=C/c2ccncc2)n[nH]1,inactive
